# From PubChem BioAssay AID493248 (Broad Institute, 2011)
# In all, about 2,300 compounds went through this assay and about 1,400 (61%) were called active. Not shown: some 7% with an inconclusive outcome. How the calls were made is not given here. The set was probably picked from earlier hits. Only a sample is shown. Measured potencies and affinities stand elsewhere.
# Target: FAD-linked sulfhydryl oxidase ALR (Homo sapiens) (UniProt P55789)
# Experiment: ALR-catalysed DTT oxidation blockers – biochemical, H2O2 detection, luminescence, cherry-pick, dose response (AID 493248)
# Details: purified ALR, H2O2 HRP-luminol luminescence; at 10 µM (top of the series)
# Sequence of FAD-linked sulfhydryl oxidase ALR (Homo sapiens) (P55789 whole entry, looked up): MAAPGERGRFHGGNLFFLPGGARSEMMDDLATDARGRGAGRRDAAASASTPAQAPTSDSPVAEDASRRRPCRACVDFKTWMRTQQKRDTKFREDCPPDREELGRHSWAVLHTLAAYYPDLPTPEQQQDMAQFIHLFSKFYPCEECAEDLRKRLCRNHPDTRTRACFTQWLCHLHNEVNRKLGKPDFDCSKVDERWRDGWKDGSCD
row,SMILES,"activity change, negative = inhibition"
1,Nc1ccc2sc(N)nc2c1,299%
2,Cc1cc(NC(=O)c2sc(Nc3ccc(F)cc3)nc2N)no1,-41.5%
3,O=C(c1ccccn1)N1CCCC(N2CCN(c3ccc(F)cc3)CC2)C1 (centres undefined),-82.4%
4,CC(C)N(c1nnc(N)s1)C(C)C,-37.4%
5,COc1ccc(C(N)CCc2ccco2)cc1 (centres undefined),0.936%
6,Cc1ccc(NC(=O)Nc2cccs2)nc1,-2.58%
7,CC(C)NC(=O)Nc1cccs1,-47.1%
8,O=C(Nc1cccs1)Nc1c(F)cc(F)cc1Br,-42.8%
9,Cc1ccc(N2CCN(CCCN3C(=O)C4CCCN4C3=O)CC2)cc1 (centres undefined),-22.5%
10,Oc1ccc(NCc2cccs2)cc1,41.7%
11,O=C(C1CCCC1)N1CCCC(Nc2ccc(F)cc2)C1 (centres undefined),-72.7%
12,COc1ccc(NC2CCCN(C(=O)c3oc(C)cc3C)C2)cc1OC (centres undefined),75.6%
13,C=CCNC(=O)c1onc(CSc2ccc(C)c(C)c2)c1C(=O)O,10.6%
14,CCCCNC(=O)c1onc(CCl)c1C(=O)OC,-46.6%
15,Cc1cc2c(N3CCCCC3C)ncnc2s1 (centres undefined),-5.25%
16,Cc1ccc(NC(=O)C2CCN(S(=O)(=O)c3cccc4cccnc34)CC2)nc1,-47.3%
17,CC(c1ccc(F)cc1)n1c(-c2cccs2)n[nH]c1=S (centres undefined),-12.6%
18,Cc1n[nH]c(=S)n1-c1ccc(Cl)cc1,-91.4%
19,Cc1cccc(-n2c(C)n[nH]c2=S)c1C,-35.3%
20,CCn1c(-c2cc(Cl)ccc2OC)n[nH]c1=S,-40.3%
21,CC(NS(=O)(=O)c1ccccc1)c1n[nH]c(=S)n1-c1ccccc1 (centres undefined),-28.7%
22,Oc1c(Br)cc(Br)c(/C=N/n2c(-c3ccccc3)n[nH]c2=S)c1Br,-75.2%
23,CCn1c(N)[n+](CC(=O)Nc2ccc(SC(F)F)cc2)c2ccccc21,17.1%
24,Cc1cc(NCc2ccccn2)nc2ccccc12,16.8%
25,Cc1nn(CC2CCCCC2)c(N)c1-c1ccccc1,-21.2%

row,SMILES,"activity change, negative = inhibition"
1,CN(CC(=O)NCc1ccco1)S(=O)(=O)c1ccc2c(c1)n(C)c(=O)c(=O)n2C,-5.75%
2,Cc1ccc(S(=O)(=O)NNC(=O)c2ccc(O)cc2)cc1,-54.2%
3,Cc1cc(C)nc(Sc2c(C)nn(-c3ccccc3)c2C)n1,-4.01%
4,Cc1ccc([N+](=O)[O-])cc1S(=O)(=O)Nc1ccc(O)c(Sc2ncn[nH]2)c1,-101%
5,Cc1cccc(NC(=O)C2CCN(S(=O)(=O)c3cccc4cccnc34)CC2)c1,-19.2%
6,CN(C)/N=C/c1ccc(OC(=O)c2cccc([N+](=O)[O-])c2)cc1,-3.63%
7,COc1ccc(N=C(N(C)C)P(=O)(N(C)C)N(C)C)cc1,-0.552%
8,Nc1ccc2c(c1)-c1ccccc1S(=O)(=O)N2,-105%
9,Cn1nc(-c2ccc(Cl)cc2)c2cc(C(=O)NC3CC3)sc21,-2.11%
10,CCN1CCN(C(=O)c2cc3c(-c4ccc(Cl)cc4)nn(C)c3s2)CC1,-4.97%
11,COc1cccc(-c2nc(CCl)cs2)c1,22.5%
12,Fc1ccc2c(c1)/C(=N/Nc1ccccn1)CCS2,-12.8%
13,COc1ccc(-c2cc(-c3n[nH]c(=S)n3-c3cc(OC)ccc3OC)[nH]n2)cc1,46.9%
14,O=C(CN1C(=O)S/C(=C\C=C\c2ccccc2)C1=O)Nc1ccc(C(=O)O)cc1,-22.9%
15,O=c1c2c(nc3n1CCCCC3)sc1c(O)cccc12,-92.9%
16,COc1ccc2c(/C=N/NS(=O)(=O)c3ccc(C)cc3)c[nH]c2c1,-4.96%
17,COc1cc(/C=N/Nc2cc(C)nc(N)n2)ccc1O,-108%
18,COc1ccc(/C=N/Nc2ccc([N+](=O)[O-])cc2)cc1O,-70%
19,Oc1ccc(/C=N/NC2=NCCCCC2)cc1,-110%
20,COc1ccccc1NS(=O)(=O)c1cc([N+](=O)[O-])ccc1N/N=C/c1c[nH]c2ccccc12,0.734%
21,O=C(CNc1ccccc1)N/N=C/c1c[nH]c2ccccc12,-29.1%
22,O=[N+]([O-])c1cccc(N/N=C/c2cccc(O)c2O)c1,-6.94%
23,COc1ccc(Nc2nc(N)c3ccccc3n2)c(OC)c1,-5.05%
24,Cn1c(CNc2ccc(F)cc2)nc2ccccc21,4.17%
25,COc1ccc2nc3ccccc3nc2c1N,417%

row,SMILES,"activity change, negative = inhibition"
1,CCN1C(=O)c2cccc3c(N)ccc1c23,-69.8%
2,Cc1ccc(S(=O)(=O)NCC(=O)NCC2CCCCC2)cc1C,18.2%
3,Cn1c(=O)[nH]c(=O)c2c1[nH]c(=S)n2Cc1ccccc1,-58.1%
4,Cc1cnc(C(=O)Nc2ccc(C(=O)N3CCCCC3)cc2)cn1,0.57%
5,O=C(c1cc(-c2ccc(O)cc2)on1)N1CCCCCC1,-103%
6,CC(C)(C)C(=O)NC1=NCCS1,-0.254%
7,C/C(=N\NC(=O)c1csc2ccccc12)c1ccc(O)cc1,-107%
8,COc1ccc(CNc2ccc(Br)cc2)cc1,-0.843%
9,C/C(=N\Nc1ccccn1)c1ccc(OC(F)F)cc1,30.6%
10,COc1cc(C(=O)n2nc(C)cc2C)ccc1O,108%
11,CC(C)(C)NC(=O)C(Cc1ccccc1)NS(=O)(=O)c1ccc2c(c1)CCC(=O)N2 (centres undefined),-98.2%
12,COc1c(Cl)cc(C(=O)NN)cc1Cl,-36.3%
13,NNC(=O)c1cc(O)c(O)c(O)c1,8.57%
14,Cc1ccc(-n2[nH]c(C)c(/C=N/NC(=O)c3ccc(O)cc3O)c2=O)cc1,-40.4%
15,CCCc1cc(=O)[nH]c(SCc2cccnc2)n1,-44.3%
16,CC1(C)CN(c2ccccc2)N(C(=O)c2ccc(F)cc2)C1=O,-46.1%
17,COc1cc(/C=N/O)cc(Br)c1OC,21.8%
18,CCN(CC)CC(=O)c1ccc(-c2ccccc2)cc1,-34.7%
19,CCc1ccccc1Nc1ccc(C(=O)O)cc1N,-23%
20,Oc1ccc(-c2cnns2)c(O)c1,-104%
21,N[C@@H](Cc1ccccc1)c1nnc(SCc2ccccc2Cl)o1,-33.5%
22,O=C(O)c1cc([N+](=O)[O-])c(Sc2nc3ccccc3[nH]2)c([N+](=O)[O-])c1,-46.4%
23,COc1cccc(NC(=O)c2c([N+](=O)[O-])cnn2C)c1,-15.3%
24,Nc1ccccc1C(O)(Cc1ccccc1)c1ccccc1 (centres undefined),-3.4%
25,Fc1ccccc1Nc1n[nH]c(=S)s1,-40.4%

row,SMILES,"activity change, negative = inhibition"
1,COc1cc(/C=N/Nc2ccc([N+](=O)[O-])cn2)cc(OC)c1O,-73.9%
2,CC(Nc1ccccc1)c1cc(Cl)ccc1O (centres undefined),-48.4%
3,C=C(C)C(=O)Nc1ccc(NC(C)C)cc1,266%
4,COc1ccccc1N(Cc1ccccc1)S(=O)(=O)c1cc(C(=O)O)ccc1Cl,-48.6%
5,Cc1ccc2c(CN3CCC(C(N)=O)CC3)cc(=O)oc2c1C,-10.9%
6,CN(C)Cc1c(O)ccc2c3c(c(=O)oc12)CCCCC3,148%
7,Cn1ccnc1SCc1cn2ccccc2n1,-1.35%
8,O=C(c1cc(-c2ccc(O)cc2)on1)N1CCN(c2ccccc2)CC1,418%
9,S=c1[nH]ncn1NCc1ccc(Cl)cc1Cl,-23.3%
10,Cc1cc(-c2n[nH]c(=S)n2/N=C/c2cccc([N+](=O)[O-])c2)n[nH]1,-55.9%
11,COc1cc(/C=C2\SC(=S)N(NC(=O)c3cccnc3)C2=O)ccc1O,-97.7%
12,Cc1nnc(Nc2ccc3c(c2)OCO3)c2ccccc12,20.5%
13,Cc1csc2nc(CSc3ccc(Cl)cc3)cn12,-28.1%
14,c1ccc(Nc2c(-c3ccco3)nc3ccccn23)cc1,-67%
15,COc1ccc(-n2c(-c3ccc(OC)c(OC)c3)n[nH]c2=S)cc1,-27%
16,CCN1CC(c2ccccc2)C(c2ccc(Cl)cc2)=N1 (centres undefined),-26.4%
17,O=C(Nc1cccs1)Nc1ccccc1Cl,-59.6%
18,CN1c2ccccc2Sc2cc(N)ccc21,-71%
19,CN(C)c1ccc(/C=N/OC(=O)Nc2ccccc2)cc1,-22.3%
20,O=C(O)C1C(c2ccccc2)C(C(=O)Oc2ccc(O)cc2)C1c1ccccc1 (centres undefined),-97.2%
21,CCCCN1C2=NC(c3ccccc3)CN2c2ccccc21 (centres undefined),-14%
22,Fc1ccc(CN2C3=NCCN3c3ccccc32)cc1,-38.3%
23,COc1cc(NC(=O)CN2C(=O)C(c3ccccc3)=NC2(C)C)cc(OC)c1,-10%
24,CCN(CC)S(=O)(=O)c1ccc(NC(=O)c2c(-c3ccccc3)noc2C)cc1,-1.33%
25,COc1cc(/C=N\NC(=O)c2ccc(Cn3cc(Br)c([N+](=O)[O-])n3)o2)cc(OC)c1O,-36.4%

row,SMILES,"activity change, negative = inhibition"
1,COc1ccc(CN2C(=O)C3C4C=CC(C4)C3C2=O)cc1 (centres undefined),24.9%
2,CC(C)CC1(C(=O)O)NC(c2ccccc2O)C2C(=O)N(C(C)C)C(=O)C21 (centres undefined),-7.77%
3,COc1ccc(CNc2ccccc2)cc1Br,-3.19%
4,COc1ccc(NCc2ccc3c(c2)OCO3)cc1Cl,-12.5%
5,CCN(CC)c1ccc(NC(=O)CN2C(=O)CSc3ncccc32)c(C)c1,-11.2%
6,Cc1cc2nc3ccc(N(C)C)cc3nc2cc1N,-98.1%
7,CC1C/C(=N/NC(=O)c2cccc(F)c2)c2ccc(O)cc2C1 (centres undefined),-63.8%
8,CNC(=O)CN1C(=O)c2ccccc2S1(=O)=O,14%
9,COc1ccc(-c2csc(Cc3nnc4n3CCCCC4)n2)cc1OC,-2.63%
10,CCN1CCn2c3c(c4cc(C)ccc42)CCCC31 (centres undefined),32.6%
11,CCc1oc2ccccc2c1C(=O)c1cc(Br)c(O)c(Br)c1,-16.5%
12,Cc1cccc(NNC(=O)C(=O)NNc2cccc(C)c2)c1,-2.1%
13,COC(=O)c1c(N)sc2c1CC(C)(C)OC2,0.616%
14,Cc1cc(C)cc(N(CC(=O)NCc2ccco2)S(=O)(=O)c2c(C)noc2C)c1,-11.1%
15,Cc1ccc(N(C)S(=O)(=O)c2cccc(C(=O)Nc3nnc(C4CC4)s3)c2)cc1,41.9%
16,CCSc1nnc(NC(=O)C2CCCN(S(=O)(=O)c3cnc[nH]3)C2)s1 (centres undefined),4.79%
17,Cc1cc(C(=O)Nc2nc3c(C)cccc3s2)c(C)o1,-29%
18,COc1cccc(CNc2nc3ccccc3n2CCN2CCCCC2)c1,73.7%
19,Cc1[nH]oc(=O)c1N=Nc1c(Cl)cccc1Cl,-48.5%
20,O=S(=O)(c1cccs1)n1cnc2ccccc21,-2.54%
21,Cc1cc(Cc2ccc(N)c(C)c2)ccc1N,12.8%
22,C=CCSc1nnc2c(n1)OC(c1ccco1)Nc1ccccc1-2 (centres undefined),-91.3%
23,COC(=O)c1ccn(CC(=O)NC2CCCCC2)n1,-5.32%
24,COc1cc(C(=S)NC2CCCCC2)ccc1O,99.8%
